# Test results as given in ChEMBL document CHEMBL4513149, “CO-ADD screening of MMV (CH) - MMV compounds” (2021).
# Potency and affinity values are given separately.
# Key:
# Staphylococcus aureus = conditions: Concentration 20 uM; ASSAY_TEST Inhibition of Bacterial Growth; detection method Absorption (OD600); MEDIA CAMHB; plate type 384well; NBS; CORNING #3640; time 18 hr
# Escherichia coli = conditions: Concentration 20 uM; ASSAY_TEST Inhibition of Bacterial Growth; detection method Absorption (OD600); MEDIA CAMHB; plate type 384well; NBS; CORNING #3640; time 18 hr
SMILES,Inhibition (Staphylococcus aureus),Inhibition (Escherichia coli)
FC(F)(F)c1ccc(N(c2cccnc2)C2CCN(c3ccc(C(F)(F)F)cn3)CC2)cc1,14.25%,5.86%
Cc1cccc(NC(=O)c2cc(S(=O)(=O)N(C)c3ccc(F)cc3)ccc2Cl)n1,12.32%,7.88%
CCOc1ccccc1NC(C)C(=O)Nc1cc(C(F)(F)F)ccc1N1CCOCC1 (centres undefined),15.12%,7.27%
Cc1cccc(Cn2ccc(NC(=O)c3ccc4c(c3)OCO4)n2)c1,18.14%,6.79%
Cc1ccc(Oc2ccc(NC(=O)CNc3ccccc3N3CCCC3=O)cc2)cc1,5.88%,6.72%
CC1COC2(CCN(c3nc(=O)c4cc(C(F)(F)F)cc([N+](=O)[O-])c4s3)CC2)O1 (centres undefined),16.17%,4.14%
CCOc1ccc(-c2nc(CNCCc3ccc(F)cc3)cs2)cc1,30.74%,7.75%
O=C1Nc2ccc(Br)cc2C12NCCc1c2[nH]c2ccccc12 (centres undefined),8.87%,4.53%
O=C(C1CCN(c2nnc(-n3cccc3)s2)CC1)N1CCC(Cc2ccccc2)CC1,17.77%,6.98%
OCCc1ccc(Nc2nccc(-c3nnc4ccccn34)n2)cc1,21.71%,6.52%
NS(=O)(=O)c1cccc(-c2ccc3ncc(N4CCOCC4)nc3c2)c1,16.94%,14.17%
CC(C)(C)c1cc(C(=O)N2CCN(c3nccnc3C#N)CC2)n(Cc2ccccc2)n1,20.75%,10.32%
CS(=O)(=O)Cc1nc2ccccc2oc1=O,30.23%,5.17%
CCn1ncc2c(NC3CCOCC3)c(CNC(=O)c3ccnn3C)c(C)nc21,5.59%,3.03%
Cc1cc(OCC(=O)NCc2ccccc2)c2cc(Br)ccc2n1,11.48%,7.85%
O=S(=O)(c1ccc(Cl)cc1)N1CCN(C(=S)NCc2ccco2)CC1,6.19%,-1.38%
CCc1ccccc1-n1c(C)cn2c3c(=O)n(C(C(=O)OC)C(C)C)c(=O)n(C)c3nc12 (centres undefined),5.27%,7.91%
Cc1cc(C)n(-c2ccc(NC(=O)C3CCN(Cc4cnc(C)s4)CC3)cc2)n1,16.08%,3.68%
CC(C(=O)N1CCCC1)N1CCN(S(=O)(=O)c2ccc(C(C)(C)C)cc2)CC1 (centres undefined),8.1%,-2.16%
Clc1ccc(Cl)c(CO[C@H]2CCCC[C@@H]2n2ccnc2)c1,22.53%,7.4%
Cc1cc(C(=O)Nc2ccc(-c3ccccc3)cc2)no1,16.2%,12.13%

SMILES,Inhibition (Staphylococcus aureus),Inhibition (Escherichia coli)
COc1ccc(-c2nn(C(C)C)c3ncnc(N)c23)cc1OC,14.97%,-0.52%
c1ccc2c(c1)CN(CC1CC1)CC1(CCN(Cc3c[nH]c4cnccc34)CC1)O2,14.8%,1.67%
CCOc1ccc(OCC(=O)Nc2cc(C)cc(C)c2)cc1,14.06%,3.81%
CC(C)(C)OC(=O)N1CCN(c2cc(-c3ccc(Oc4ccccc4)cc3)n[nH]2)CC1,17.78%,7.28%
CCCn1c(CNc2ccccc2O)nc2ccccc21,17.07%,4.85%
Cl.Cl.Cl.NS(=O)(=O)c1cncc(-c2ccc3nccc(-c4cn[nH]c4)c3n2)c1,9.83%,6.62%
Cc1ccc2oc(-c3cc(NC(=O)Cc4ccccc4)ccc3Cl)nc2c1,2.8%,6.02%
CCCCc1ccc(NC(=O)Nc2ccc(O[C@H]3CCCC[C@@H]3N(C)c3ccccc3)c(F)c2)cc1,12.12%,9.29%
O=C1[C@@H](Oc2ccccc2)[C@@H](c2ccc(Cl)cc2)N1CCn1cnc2c(NCc3ccccc3)ncnc21,-4.13%,1.08%
COc1cccc(NC(=O)c2c(NC(=O)c3cccnc3)sc3c2CCC3)c1,17.01%,4.69%
CC[C@H](CO)NCCN[C@H](CC)CO.Cl.Cl,13.87%,-1.24%
COc1ccc(-c2nnc3ccc(-c4cccc(C(C)C)c4)cn23)cc1OC,5.54%,12.18%
CCCNC(=O)N1CCC2(CC1)CC(=O)c1cc(C)ccc1O2,20.33%,10.17%
O=[N+]([O-])c1cn2c(n1)OC[C@@H](OCc1ccc(OC(F)(F)F)cc1)C2 [PRETOMANID],14.36%,4.79%
c1ccc(Oc2ccc(-c3cc(C4CCOCC4)[nH]n3)cc2)cc1,24.63%,11.25%
COc1ccc(-c2cncc3ccc(C(=O)NCCCn4ccnc4)nc23)cc1,13.71%,12.75%
FC(F)(F)c1cc(NCCc2ccccc2)nc(-c2ccccn2)n1,-9.89%,-6.09%
Cc1nn2c(O)c3c(nc2c1-c1ccc(F)cc1)CCCC3,17.1%,16.25%
CC(C)(C)n1nc(Cc2cccc3ccccc23)c2c(N)ncnc21,2.05%,-5.14%
COc1cc(-c2cc(-c3ccc(S(C)(=O)=O)cc3)cnc2N)ccc1O,12.87%,6.84%
CC(C)(C)c1ccc(N[C@@H]2CCCC[C@H]2NC(=O)c2ccco2)cc1,7.06%,10.16%

SMILES,Inhibition (Staphylococcus aureus),Inhibition (Escherichia coli)
CN(C(=O)c1cc2c(-c3cncnc3)cccc2[nH]1)c1ccccc1,12.46%,10.65%
CN1CCC(c2cc(-c3ccncc3)c(-c3ccc(F)cc3)[nH]2)CC1,-0.65%,-2.15%
Nc1cccnc1Nc1ccc(Cl)cc1,2.93%,-1.63%
CC(C)(C)n1nc(-c2ccccc2)c2c(N)ncnc21,6.95%,-3.37%
c1ccc(-c2cc(N3CCCCC3)c3ccccc3n2)nc1,9.48%,7.94%
CNc1nnc(Sc2cnn(-c3ccccc3)c(=O)c2Cl)s1,17.43%,-7.26%
O=C(NC1CCN(c2ccnc3ccccc23)C1)c1cccc(C(F)(F)F)c1 (centres undefined),10.7%,9.38%
O=C(NC1=NCCS1)c1sc2cc(F)ccc2c1Cl,2.69%,-4.46%
COc1ccc(Nc2ccccc2NC(=O)c2ccc(O)nc2)cc1,8.88%,-4.3%
CC(=O)N1CCc2cc3nc(C)cc(C)c3cc21,14.4%,5.79%
CCOc1ccc(-c2nc(NC(=O)CS(=O)(=O)c3ccccc3)sc2C)cc1,3.82%,-0.36%
COc1cc(C2=NCCN2)ccc1-n1cc(-c2cccc(C3=NCCN3)c2)nn1.O=CO.O=CO,1.49%,8.11%
COc1ccc(-c2cnc3ccc(N4CCCC4)nn23)cc1OC,12.67%,7.3%
Cc1ccc(S(=O)(=O)Nc2ccc(CN3CCN(C(=O)c4cccc(C#N)c4)CC3)cc2)cc1,8.99%,3.52%
O=C(CCC1CCCCC1)Nc1cccc(-c2nnc(-c3ccco3)o2)c1,8.68%,8.91%
OCc1ccc(-c2cncc(Nc3cccc(Cl)c3)c2)cc1,14.66%,10.9%
Cc1nn(C(=O)Nc2cccc(C(F)(F)F)c2)c(C)c1Sc1ncccn1,14.85%,7.79%
CCCCS(=O)(=O)Nc1ccc2cnn(C)c2c1,17.72%,10.93%
O=C(Nc1ccnc(-c2cccnc2)n1)c1cc(C(F)(F)F)cc(C(F)(F)F)c1,15.63%,6.19%
CCc1nc2ccccc2n1CC(O)COc1cc(C)ccc1Cl (centres undefined),11.53%,4.16%
